Only some compounds are listed: those with a hit (about 2.3% of all), similar ones and a draw of the others.
Tau ThT inhib: qHTS for Inhibitors of Tau Fibril Formation, Thioflavin T Binding | Microtubule-associated protein tau (Homo sapiens), P10636 | recombinant tau K18 P301L, heparin-induced fibrillization, ThT fluorescence | Potency, µM (titrated, usually from 57.4 µM), without a hit: top-dose activity, negative = inhibition, most hits filed as inhibitors | 270,000 compounds, 2.1% hits | AID 1460, 2008; further: potency means the concentration at half of the fitted maximal effect; on the % scale 0 is the no-effect control and ±100 the full control effect; nearly all actives have a fitted effect of over 55% in size
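In this qHTS, human K18 P301L tau is incubated with compound and heparin for 6 hr at 37 C, and Thioflavin T fluorescence then reports fibril load.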
USP1-UAF1 inh: Inhibitors of USP1/UAF1: Primary Screen; recombinant USP1/UAF1, Ub-Rhodamine cleavage fluorescence; Potency, µM (top dose mostly 57.1 µM), for inactives: top-dose activity change, negative = inhibition, hits mostly inhibitors; 390,000 compounds, 0.23% hits; further: potency means the concentration at half of the fitted maximal effect; on the % scale 0 is the no-effect control and ±100 the full control effect; nearly all actives have a fitted effect of over 60% in size
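In this screen, compounds sit with the deubiquitinase complex (1nM) for 15 min at room temperature before Ub-Rho is added at 150nM final. Fluorescence rise is then followed for 6 reads every 60 seconds.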
FBPA coupling cs: qHTS Assay for Inhibitors of Fructose-1,6-bisphosphate Aldolase from Giardia Lamblia: Coupling assay counterscreen; coupling enzyme system counterscreen, AmpLite Red fluorescence; activity change, negative = inhibition, % at 58.2 µM, hits read low; 290,000 compounds, 0.67% hits; in the data active means activity change below about -30%; further: on the % scale 0 is the no-effect control and ±100 the full control effect
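Counterscreen of the coupled detection system alone, without aldolase: glyceraldehyde-3-phosphate coupling enzymes plus AmpLite Red readout. Compounds at 57.5 uM final, 10 min RT preincubation, 20 min RT reaction, fluorescence 525/598 nm.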
Tau FP inhib: qHTS for Inhibitors of Tau Fibril Formation, Fluorescence Polarization; 280,000 compounds, 0.39% hits; K18 P301L tau heparin fibrillization, Alexa594 FP, 6 h; Potency, µM (titrated, usually from 57.7 µM), for inactives: top-dose activity, negative = inhibition, hits mostly inhibitors; further: potency means the concentration at half of the fitted maximal effect; on the % scale 0 is the no-effect control and ±100 the full control effect; nearly all actives have a fitted effect of over 55% in size
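Recombinant K18 P301L […], labeled with Alexa 594 at 0.24 uM over 15 uM unlabeled; heparin inducer 20 uM final; 37 C, 6 hr; FP endpoint.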
Tau fluor counter: Counterscreen qHTS for Inhibitors of Tau Fibril Formation, Fluorescence Polarization | tau K18 P301L Alexa594 fluorescence, heparin fibrillization | Potency, µM (titrated, usually from 57.7 µM), without a hit: at the top dose activity change, negative = decrease | 280,000 compounds, 0.93% hits | AID 1463, 2008; further: potency means the concentration at half of the fitted maximal effect; on the % scale 0 is the no-effect control and ±100 the full control effect; nearly all actives have a fitted effect of over 55% in size
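Human K18 P301L tau (15 uM unlabeled plus 0.24 uM Alexa 594-labeled, final) in 100 mM sodium acetate pH 7 was mixed with compound and 20 uM heparin and incubated 6 hr at 37 C.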
Tau TEM fibril: Transmission Electron Microscopy Assay for Inhibitors of Tau Fibrillization; 45 compounds, 70% hits; shares compounds with Tau ThT inhib; fibril grade (0 = clumped fibrils, 4 = only tiny pieces) (no concentration beside the values); recombinant tau K18 P301L fibrillization, TEM grading; active compounds read high;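 active means compounds whose electron micrographs showed tau fibrils broken into shorter filaments or fragments, graded high on fibril breakup; inconclusive means micrographs gave an unclear fibril picture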
tau sediment: Sedimentation Assay for Inhibitors of Tau Fibrillization. 110 compounds, 50% hits. recombinant tau K18 P301L (four-repeat tau fragment), sedimentation SDS-PAGE densitometry. AID 1720, 2009. shares compounds with Tau ThT inhib. inhibition, % at 100 µM; in the data active means inhibition above about 40%; inconclusive means no clear call, values can overlap the other calls; inactive means below about 18%
* marks the source's active call; other numbers are inactive results; ? = inconclusive; · = no result given; [ ] = dose if it differs, or a comment. Unless noted, the call rests on the fitted dose curve; in most records, active means well fitted curve in the direction sought with a large enough effect; inconclusive means small, poorly fitted or top-dose-only effect, or another doubt; inactive means no such curve, though single readings can be large; an effect the other way counts as inactive or inconclusive.

SMILES | Tau ThT inhib | USP1-UAF1 inh | FBPA coupling cs | Tau FP inhib | Tau fluor counter | tau sediment | others
COc1ccc(CNC(=O)C2CCCN(S(=O)(=O)N(C)c3ccc(F)cc3)C2)cc1OC (centres undefined) | 5.9% | -26.4% | · | -1.5% | -7.5% | ·
COc1ccc(/C=N/NC(=O)c2nn(-c3ccc(C)c(C)c3)c(=O)c3ccccc23)cc1 | -19.7% | -15.3% | 1.0 | -1.4% | -18.7% | ·
COc1ccc2c(c1)c(CC(=O)N1CCOCC1)c(C)n2C(=O)c1ccc(Cl)cc1 | -5.6% | · | 0.5 | 7.5% | -5.2% | 9.0
O=C(O)c1ccc(N=Cc2c(O)ccc3ccccc23)cc1 | · | -27.5% | -35.8* | · | · | ·
CCOC(=O)c1ccc(S(=O)(=O)Nc2nc3cc(S(=O)(=O)NC4=NCCCCC4)ccc3s2)cc1 | 11.2µM* | -9.2% | 15.3 | 15.8µM* | ? | 68.0* | Tau TEM fibril=2*
O=S(=O)(c1ccc(N=C2NN=C(c3cc(F)ccc3F)CS2)cc1)N1CCOCC1 | 6.31µM* | ? | 3.1 | ? | ? | 44.0* | Tau TEM fibril=3*
O=[N+]([O-])c1ccc(N/N=C/c2ccc(O)c(O)c2O)c(S(=O)(=O)N2CCOCC2)c1 | 3.98µM* | ? | -59.2* | 10µM* | ? | ·
COc1cccc(Cn2c(=O)c(-c3ccc(Cl)cc3)nc3cnc(N4CCNCC4)nc32)c1 | · | · | -2.1 | · | · | ·
COc1ccccc1CNc1ncnc2c1c(-c1ccccc1)cn2-c1cccc(C)c1 | -6.3% | 1.8% | · | -6.6% | -8.8% | ·
CCN1C(=O)[C@H]2[C@H]3[C@H](O)[C@H](O)C/C(=N/OC[C@@H]4O[C@H](c5ccccc5)C=C[C@@H]4Oc4ccc(OC)cc4)[C@@H]3CC[C@@H]2C1=O | -10.4%[11.5 µM] | · | -2.1 | 3.1%[11.6 µM] | -8.1%[11.6 µM] | ·
Cc1nccc(-c2cccc(NC(=O)Nc3ccc(Cl)cc3)c2)n1 | -5.2% | -3.9% | -0.2 | ? | ? | ·
O=C(Nc1ccccc1)Nc1ccccc1 | 0.7% | -15.2% | 0.1 | -0.7% | -22.2% | 6.0
Cc1ccccc1OCCOC(=O)c1cc(S(=O)(=O)N2CCOCC2)ccc1C | · | -12.3% | · | · | · | ·

From PubChem
